Bioassay records (PubChem)
IL-1B inflam inh = inhibitors of inflammasome signaling (IL-1 beta secretion); THP-1 LPS/ATP IL-1B secretion, AlphaLISA, 16 h; stronger effect = lower value; activity change, % at 57.5 µM; hit rate 4.7% among 360,000; in the data active = activity change below about -50%; inconclusive = mostly about -30% to -49%
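Secreted IL-1B measured by AlphaLISA bead assay after 16 h compound exposure of THP-1 cells; compounds (final up to 57.5 uM) added 1 h before LPS (250 ng/mL) and ATP (1.25 mM) stimulation; lower signal means less secretion.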
HT1080 IDH1KD tx = kills HT-1080 cells with IDH1 knockdown; HT-1080 IDH1 knockdown viability, ATP luminescence, 48 h; Potency, µM (titrated, usually from 46.1 µM), for inactives: at the top dose activity, negative = toxicity, usual class: cytotoxic; hit rate 2% among 360,000;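 note: potency is the fitted concentration of half-maximal effect; 0% = DMSO wells and -100% = cell-free medium wells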
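In this qHTS, HT-1080 cells depleted of IDH1 are exposed for 48 h at 37 °C to compound titrations. Toxicity is scored from CellTiter-Glo luminescence, with DMSO as full viability and medium alone as none.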
DT40 TDP1 no CPT = qHTS for Inhibitors of human tyrosyl-DNA phosphodiesterase 1 (TDP1): qHTS in cells in absence of CPT. DT40 Tdp1-/- hTDP1 cells, no CPT, ATP luminescence, 48 h. Potency, µM (top dose mostly 46.2 µM), for the others: at the highest dose activity change, negative = growth inhibition, actives largely listed as inhibitors. hit rate 15% among 420,000. AID 686978, 2013; note: potency is the fitted concentration of half-maximal effect; nearly all actives have a fitted effect of over 55% in size
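DT40 Tdp1-/-;hTDP1 cells, no CPT (DMSO vehicle only), 400 cells/well; compounds pin-transferred; ≥48 hr, 37 °C; CellTiter-Glo 30 min RT dark, luminescence read.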
TDP1 cell CPT = growth inhibition of DT40 Tdp1-/-;hTDP1 cells with camptothecin (screen for TDP1 inhibitors). chicken DT40 Tdp1-/-;hTDP1 cells + 20 nM CPT, ATP luminescence, 48 h. Potency, µM (doses to about 46.2 µM), inactives show at the top dose activity change, negative = growth inhibition, most hits filed as inhibitors. hit rate 12% among 420,000. AID 686979; note: potency is the fitted concentration of half-maximal effect; nearly all actives have a fitted effect of over 55% in size
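Chicken DT40 Tdp1-/- cells stably complemented with human TDP1 were seeded at 400 cells/well in medium containing 20 nM camptothecin, exposed to pin-transferred compounds, and grown at 37 °C for at least 48 hr. Viability was read as ATP luminescence.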
HT1080NT lethal = kills 2HG-producing HT-1080-NT fibrosarcoma cells. HT-1080-NT fibrosarcoma viability, CellTiter-Glo ATP luminescence, 48 h. Potency, µM (top dose mostly 46.1 µM), without a hit: at the top dose activity, negative = less viability, hits mostly cytotoxic. hit rate 1.6% among 360,000. AID 686970;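 note: NT is the 2HG producing partner of a matched IDH1 knockdown line; potency is the fitted concentration of half-maximal effect; 0% = DMSO-treated cells and -100% = media-only wells without cells; nearly all actives have a fitted effect of over 55% in size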
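Viability by CellTiter-Glo luminescence after 48 h compound exposure at 37C of HT-1080-NT cells (750/well, RPMI, 5% FBS). % activity scaled between DMSO wells and medium-only wells, then curve-fitted and categorized by curve class.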
The depositor's hits bear a star; ? = inconclusive; . = no result shown; [ ] = remark or other dose. Shown are actives, neighbours in structure and some others; about 19% of the full set was active somewhere. Unless noted, calls come from the whole dose curve; as a rule, active = well fitted curve in the direction sought with a large enough effect; inconclusive = small, poorly fitted or top-dose-only effect, or another doubt; inactive = no such curve, though single readings can be large; an effect the other way counts as inactive or inconclusive. Unless noted, % is set by controls: 0 for no effect and ±100 for the full control effect.

SMILES | IL-1B inflam inh | HT1080 IDH1KD tx | DT40 TDP1 no CPT | TDP1 cell CPT | HT1080NT lethal
O=C(CCC1CCCCC1=O)c1ccccc1 (configuration not stated) | -5 | 15% | -1% | -3% | 8%
O=C(c1ccc(S(=O)(=O)Cc2ccccc2F)c([N+](=O)[O-])c1)N1CCCCCC1 | -79* | ? | 23µM* | ? | -21%
CCOC(=O)c1c(S(=O)(=O)N2CCCC(C(=O)Nc3cccc(CC)c3)C2)c(C)n(CC)c1C (configuration not stated) | . | . | ? | 18µM* | .
Cc1cccc(-n2c3nc(=O)[nH]c(=O)c-3cc3c(Cl)cccc32)c1C | . | . | 0.58µM* | 0.82µM* | .
Cc1ccc(CCC(=O)Nc2ccc(N(C)C)cc2)o1 | -6 | -1% | ? | 16µM* | 0%
CCCCC(=O)N(C)c1c(C)nc2ccc(C(=O)NCCOc3ccc(OC)cc3)cn12 | -4 | -11% | -30% | -19% | -5%
COc1ccc(N(CC(=O)Nc2ccc(Cl)cc2)S(=O)(=O)c2c(C)n[nH]c2C)cc1 | 9 | -14% | 2% | ? | -16%
O=C(Nc1ccc(-c2cn3ccccc3n2)cc1)c1ccc(Cl)cc1 | 21 | 17% | 9.2µM* | 23µM* | 20%
O=C(NCc1ccc(F)cc1Cl)c1cc(=O)[nH]c2ccc(S(=O)(=O)N3CCCCC3)cc12 | . | . | -23% | -17% | .
Cc1ccc(CN2C(=O)C(O)(c3c(C)[nH]c4ccccc34)c3ccccc32)cc1 (configuration not stated) | . | . | 4.6µM* | 6.5µM* | .
CCOC(=O)c1ccc(NC(=O)CSc2nccn2-c2cc(C)cc(C)c2)cc1 | . | . | 18µM* | 23µM* | .
C#CC[N+](C)(C)CCCCCCCCC | -68* | ? | 2.3µM* | 2.3µM* | ?
Cc1ccc2nc(NC(=O)C3=NN(c4ccccc4)C(=O)CC3)sc2c1 | -18 | 0% | -13% | -10% | 0%
O=C(NC(=S)Nc1ccccc1N1CCCC1)c1ccc([N+](=O)[O-])cc1 | -21 | -14% | 18µM* | 26µM* | -16%
O=C(Nc1ccc2c(c1)OCO2)c1cc(C2CCCCN2C(=O)c2ccc(Cl)cc2)on1 (configuration not stated) | -1 | -20% | 21µM* | 21µM* | -1%
Cc1ccc(NC(=O)c2ccc3oc(=O)c(S(=O)(=O)c4ccccc4)cc3c2)cc1C | . | . | -12% | -14% | .
O=C(NCCc1nnc2n1CCN(Cc1ccc(F)cc1)CC2)c1ccc(F)cc1 | . | . | -5% | 10% | .
CC(C)(C)c1ccc(C(=O)N2CCCC2c2cccs2)cc1 (configuration not stated) | -99* | -9% | ? | -17% | -4%
CCCN1C(=O)c2ccccc2NC1c1ccc(OC)c(COc2cccc(C)c2C)c1 (configuration not stated) | . | . | 16µM* | ? | .
CCOC(=O)c1c(C)[nH]c(C(=O)N(C)CC(=O)Nc2ccc(OC)cc2)c1C | 1 | 7% | 22% | ? | 5%
CSc1cccc(CN2CCC(CO)(Cc3ccccc3)CC2)c1 | -18 | 0% | ? | -5% | -16%
Cc1ccccc1NC(=O)CCN1CCN(C)CC1 | 4 | -5% | 2% | 1% | -1%
CCOC(=O)C1(C)CCCN(C(=O)c2ccccc2OC(F)(F)F)C1 (configuration not stated) | 3 | 14% | -25% | -26% | 29%
CC(=O)Nc1ccc(Nc2cc(C(C)C)nc3c(-c4ccccc4)c(C)nn23)cc1 | -76* | ? | ? | ? | ?
COc1ccc(CCNC(=O)c2cc3c(=O)[nH]c4ccc(C)cc4c3s2)cc1OC | . | . | 12µM* | 13µM* | .
Cc1cccc([C@@H]2[C@@H]3C(=O)N(Cc4ccccc4)C(=O)[C@@H]3[C@]3(Cc4ccccc4)C(=O)N(c4ccccc4)C(=O)N23)c1 | 17 | -2% | -9% | -12% | 0%
FC(F)(F)c1cnc(N2CCN(C(=S)NCc3ccccc3)CC2)c(Cl)c1 | -93* | ? | 21µM* | ? | -33%
Cc1ccc(OCC(=O)Nc2ccccc2-c2ccccc2NC(=O)COc2ccc(C)cc2)cc1 | 9 | 0% | 21µM* | ? | -9%
